{
  "source": "PubChem BioAssay (NCATS)",
  "key": {"[1]": {"experiment": "P-glycoprotein substrates identified in KB-3-1 adenocarcinoma cell line, qHTS therapeutic library screen (AID 1346986); note: nearly all actives have a fitted effect of over 60% in size", "how_it_was_run": "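Counter-screen: cherry-picked hits retested in the KB pair and in HEK-293 pcDNA/MDR-19 cells ± tariquidar. Primary screen used 72 h CellTiter-Glo viability in KB-3-1 and KB-8-5-11.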"}, "[2]": {"experiment": "P-glycoprotein substrates identified in KB-8-5-11 adenocarcinoma cell line, qHTS therapeutic library screen (AID 1346987); note: nearly all actives have a fitted effect of over 65% in size", "how_it_was_run": "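P-gp-mediated resistance screen: KB-8-5-11 cells treated 72 h with compounds in dose-response. CellTiter-Glo viability.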"}, "[3]": {"experiment": "Natriuretic polypeptide receptor (hNpr1) antagonism - Pilot counterscreen GloSensor control cell line (AID 1347045; calls by dose curve; note: series mostly up to about 38 µM)", "how_it_was_run": "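This counterscreen uses HEK293 cells expressing the GIP/pGS-40F cGMP biosensor. Compound-treated cells are challenged with 50 uM sodium nitroprusside, and the luciferase signal is compared before and after stimulation.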"}, "[4]": {"molecular_target": "Atrial natriuretic peptide receptor 2 (Homo sapiens) (UniProt P20594)", "sequence (P20594 whole entry, looked up)": "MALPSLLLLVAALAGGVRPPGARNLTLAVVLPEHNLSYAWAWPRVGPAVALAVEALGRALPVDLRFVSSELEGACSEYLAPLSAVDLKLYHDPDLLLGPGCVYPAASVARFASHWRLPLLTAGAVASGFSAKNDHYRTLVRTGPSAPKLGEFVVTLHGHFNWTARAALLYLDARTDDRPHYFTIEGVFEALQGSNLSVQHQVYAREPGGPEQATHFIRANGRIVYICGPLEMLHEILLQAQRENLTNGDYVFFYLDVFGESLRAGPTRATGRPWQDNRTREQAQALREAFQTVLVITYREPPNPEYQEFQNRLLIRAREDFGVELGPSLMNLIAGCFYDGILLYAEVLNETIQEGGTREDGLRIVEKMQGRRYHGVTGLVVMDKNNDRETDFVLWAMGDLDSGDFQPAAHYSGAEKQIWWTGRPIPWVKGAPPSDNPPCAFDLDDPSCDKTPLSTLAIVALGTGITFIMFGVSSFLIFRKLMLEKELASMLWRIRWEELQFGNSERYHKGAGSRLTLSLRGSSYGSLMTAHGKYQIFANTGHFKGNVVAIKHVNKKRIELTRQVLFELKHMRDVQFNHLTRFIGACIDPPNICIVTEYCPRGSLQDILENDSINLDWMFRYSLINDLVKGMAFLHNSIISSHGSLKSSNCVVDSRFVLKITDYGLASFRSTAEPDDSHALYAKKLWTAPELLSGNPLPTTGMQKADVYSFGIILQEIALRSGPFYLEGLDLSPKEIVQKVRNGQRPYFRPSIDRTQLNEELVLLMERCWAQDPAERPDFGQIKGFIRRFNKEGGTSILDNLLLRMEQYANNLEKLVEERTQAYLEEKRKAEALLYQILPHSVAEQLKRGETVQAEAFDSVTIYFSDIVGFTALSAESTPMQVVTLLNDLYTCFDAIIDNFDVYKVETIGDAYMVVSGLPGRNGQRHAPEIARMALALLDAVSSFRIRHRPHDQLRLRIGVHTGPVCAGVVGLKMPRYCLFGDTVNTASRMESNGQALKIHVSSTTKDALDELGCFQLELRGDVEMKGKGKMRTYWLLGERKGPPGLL", "experiment": "Natriuretic polypeptide receptor (hNpr2) antagonism - Pilot subtype selectivity assay (AID 1347050; calls by dose curve)", "how_it_was_run": "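Pilot selectivity screen against hNpr2: HEK293 cGMP-sensor cells are treated with LOPAC1280 compounds, then with hNppC peptide at 1 nM final. The cGMP-driven luminescence change over 20 min at room temperature is the read-out.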"}, "[5]": {"molecular_target": "T1, Tyrosine-protein phosphatase non-receptor type substrate 1 (Homo sapiens) + Leukocyte surface antigen CD47 (Homo sapiens) (UniProt P78324+Q08722)", "T1 sequence (P78324 whole entry, looked up)": "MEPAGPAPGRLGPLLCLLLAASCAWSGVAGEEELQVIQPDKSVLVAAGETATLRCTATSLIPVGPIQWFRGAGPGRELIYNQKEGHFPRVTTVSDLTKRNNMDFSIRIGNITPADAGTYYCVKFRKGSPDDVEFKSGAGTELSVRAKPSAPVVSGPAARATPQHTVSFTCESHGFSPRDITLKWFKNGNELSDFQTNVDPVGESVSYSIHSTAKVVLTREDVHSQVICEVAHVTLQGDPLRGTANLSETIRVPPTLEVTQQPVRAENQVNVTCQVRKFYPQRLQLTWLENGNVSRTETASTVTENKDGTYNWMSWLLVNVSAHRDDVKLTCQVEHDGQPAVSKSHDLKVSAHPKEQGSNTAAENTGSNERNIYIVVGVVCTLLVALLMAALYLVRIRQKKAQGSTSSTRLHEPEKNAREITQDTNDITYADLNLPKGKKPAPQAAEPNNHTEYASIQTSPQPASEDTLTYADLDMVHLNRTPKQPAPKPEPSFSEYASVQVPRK", "T1 sequence (Q08722 whole entry, looked up)": "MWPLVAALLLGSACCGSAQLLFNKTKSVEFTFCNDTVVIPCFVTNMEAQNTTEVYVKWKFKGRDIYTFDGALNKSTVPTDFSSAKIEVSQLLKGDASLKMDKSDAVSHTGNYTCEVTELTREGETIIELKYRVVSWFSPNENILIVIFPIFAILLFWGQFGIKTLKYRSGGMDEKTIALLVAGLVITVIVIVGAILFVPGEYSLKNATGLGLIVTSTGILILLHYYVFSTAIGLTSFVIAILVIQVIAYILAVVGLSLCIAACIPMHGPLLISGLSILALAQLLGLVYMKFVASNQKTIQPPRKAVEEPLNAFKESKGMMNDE", "experiment": "CD47-SIRPalpha protein protein interaction - LANCE assay qHTS validation (AID 1347057; active = well fitted curve in the direction sought with a large enough effect in the signal ratio, with a control signal flat, not every such curve was filed as active; the % refers to the signal ratio; note: series mostly up to about 38 µM)", "how_it_was_run": "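First, His-tagged CD47 and Eu-labelled anti-His antibody met the compound for 30 min; next, site-specifically biotinylated SIRPalpha was added for 30 min; finally streptavidin-APC was added before reading the TR-FRET ratio.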"}, "[6]": {"molecular_target": "T1, Tyrosine-protein phosphatase non-receptor type substrate 1 (Homo sapiens) + Leukocyte surface antigen CD47 (Homo sapiens)", "experiment": "CD47-SIRPalpha protein protein interaction - HTRF assay qHTS validation (AID 1347058; active = well fitted curve in the direction sought with a large enough effect in the signal ratio, not every such curve was filed as active; the % refers to the signal ratio; note: series mostly up to about 38 µM)", "how_it_was_run": "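TR-FRET read (Ch1/Ch2 ratio) of soluble extracellular CD47 and Avi-biotinylated SIRPalpha domains in PBS pH 7.4 with 0.05% IGEPAL; 7-point compound titration. Sequential 30 min room-temperature steps; non-biotinylated SIRPalpha as control inhibitor.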"}, "[7]": {"molecular_target": "T1, Tyrosine-protein phosphatase non-receptor type substrate 1 (Homo sapiens) + Leukocyte surface antigen CD47 (Homo sapiens)", "experiment": "CD47-SIRPalpha protein protein interaction - Alpha assay qHTS validation (AID 1347059)", "how_it_was_run": "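Binding is measured by AlphaScreen proximity: Ni-NTA acceptor beads capture His-CD47, streptavidin donor beads capture biotin-SIRPalpha. Each of three additions (SIRPalpha with compound, CD47, beads) incubates 30 min at room temperature protected from light.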"}, "[8]": {"molecular_target": "Parathyroid hormone/parathyroid hormone-related peptide receptor (Homo sapiens) (UniProt Q03431)", "sequence (Q03431 whole entry, looked up)": "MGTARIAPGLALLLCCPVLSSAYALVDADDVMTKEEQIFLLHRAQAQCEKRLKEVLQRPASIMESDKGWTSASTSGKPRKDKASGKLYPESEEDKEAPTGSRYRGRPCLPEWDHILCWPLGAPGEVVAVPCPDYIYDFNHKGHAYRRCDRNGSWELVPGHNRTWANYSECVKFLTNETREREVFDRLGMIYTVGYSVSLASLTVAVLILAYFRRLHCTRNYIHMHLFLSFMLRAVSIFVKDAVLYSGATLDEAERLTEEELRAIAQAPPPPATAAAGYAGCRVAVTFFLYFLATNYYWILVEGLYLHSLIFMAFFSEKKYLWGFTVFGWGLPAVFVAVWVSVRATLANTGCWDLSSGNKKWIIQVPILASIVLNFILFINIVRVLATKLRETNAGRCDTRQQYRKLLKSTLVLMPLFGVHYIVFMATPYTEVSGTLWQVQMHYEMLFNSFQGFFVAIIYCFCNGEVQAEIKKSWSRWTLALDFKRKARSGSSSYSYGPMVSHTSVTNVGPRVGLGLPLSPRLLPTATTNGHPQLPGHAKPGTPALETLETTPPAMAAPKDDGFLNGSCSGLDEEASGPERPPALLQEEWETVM", "experiment": "qHTS for PTHR1 Agonists: Optimization Screen against the NCGC LOPAC library (AID 1347079)", "how_it_was_run": "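Compounds were tested across a qHTS titration. PTHR1-expressing GP2 cells report cAMP rises via GloSensor luminescence after 1 hr compound exposure at 37C with IBMX present.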"}, "[9]": {"experiment": "qHTS of pediatric cancer cell lines to identify multiple opportunities for drug repurposing: Primary screen for TC32 cells (AID 1347089); note: nearly all actives have a fitted effect of over 60% in size", "how_it_was_run": "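Luminescent ATP read-out (CellTiter-Glo) of metabolically active TC32 cells after 48 h exposure. Concentration-response curves came from 11-point (MIPE, 0.78 nM–46 µM) or 8-point (NPC, 0.59 nM–46 µM) primary titrations; follow-up used 11 points.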"}, "[10]": {"experiment": "qHTS of pediatric cancer cell lines to identify multiple opportunities for drug repurposing: Primary screen for DAOY cells (AID 1347090); note: series mostly up to about 46 µM; nearly all actives have a fitted effect of over 55% in size", "how_it_was_run": "(§1)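 Cell viability, CellTiter-Glo luminescence; 500-1,000 cells/well, 8- or 11-point titration, 48 h compound exposure at 37 degrees C, 5% CO2. Controls: DMSO neutral, bortezomib 2.3 µM final as positive.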"}, "[11]": {"experiment": "qHTS of pediatric cancer cell lines to identify multiple opportunities for drug repurposing: Primary screen for SJ-GBM2 cells (AID 1347091)", "how_it_was_run": "as §1"}, "[12]": {"experiment": "NS1 protein of Zika virus - qHTS assay to identify small molecule inhibitors in human HEK 293 cells (AID 1347053)", "how_it_was_run": "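Inhibition of NS1 expression was scored in HEK 293 cells given compound 1 h ahead of MR766 virus (MOI = 0.5). Following 24 h at 37 C, two anti-NS1 antibodies generated a TR-FRET signal, scaled between uninfected and infected controls.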"}},
  "note": "Inconclusive results are not listed. Entries that show only a call come without a potency. Calls of active or inactive are those of the source. Unless noted, calls come from the whole dose curve; as a rule, active = well fitted curve in the direction sought with a large enough effect; inconclusive = small, poorly fitted or top-dose-only effect, or another doubt; inactive = no such curve, though single readings can be large; an effect the other way counts as inactive or inconclusive.",
  "data": [
    {"smiles": "CC1CC(=O)C2=C(O1)OC1(C)CCC3C(C)(C)C=CC(=O)C3(C)C1C2", "note": "(stereo unspecified)", "values": [
      {"measurement": "Potency", "setting": "[1]", "value": "inactive"},
      {"measurement": "Potency", "setting": "[2]", "value": "inactive"}
    ]},
    {"smiles": "CC(=O)OC[C@]1(O)[C@H]2[C@H](OC(=O)CC(C)C)OC=C(CO[C@@H]3O[C@H](CO)[C@@H](O)[C@H](O)[C@H]3O)[C@H]2C[C@@H]1O", "values": [
      {"measurement": "Potency", "setting": "[1]", "value": "inactive"},
      {"measurement": "Potency", "setting": "[2]", "value": "inactive"}
    ]},
    {"smiles": "CC1CC(O)CC(C)(C)C1(O)CCO", "note": "(stereo unspecified)", "values": [
      {"measurement": "Potency", "setting": "[1]", "value": "inactive"},
      {"measurement": "Potency", "setting": "[2]", "value": "inactive"}
    ]},
    {"smiles": "CC(/C=C/[C@]1(O)[C@@]2(C)CO[C@@]1(C)C[C@@H](O)C2)=C\\C(=O)O[C@@H]1O[C@H](CO)[C@@H](O)[C@H](O)[C@H]1O", "values": [
      {"measurement": "Potency", "setting": "[1]", "value": "inactive"},
      {"measurement": "Potency", "setting": "[2]", "value": "inactive"}
    ]},
    {"smiles": "CC(C)(O)/C=C1/C(=O)C(C)(C)C(=O)C(C)(C)C1(O)O[C@@H]1O[C@H](COC(=O)c2cc(O)c(O)c(O)c2)[C@@H](O)[C@H](O)[C@H]1O", "note": "(stereo partly specified)", "values": [
      {"measurement": "Potency", "setting": "[1]", "value": "inactive"},
      {"measurement": "Potency", "setting": "[2]", "value": "inactive"}
    ]},
    {"smiles": "O=c1ccn(C2OC(CO)C(O)C2O)c(=O)[nH]1", "note": "(stereo unspecified)", "values": [
      {"measurement": "Potency", "setting": "[1]", "value": "inactive"},
      {"measurement": "Potency", "setting": "[2]", "value": "inactive"}
    ]},
    {"smiles": "COc1cc(CCc2ccccc2)c(C(=O)O)c2c1CC(C(C)(C)O)O2", "note": "(stereo unspecified)", "values": [
      {"measurement": "Potency", "setting": "[1]", "value": "inactive"},
      {"measurement": "Potency", "setting": "[2]", "value": "inactive"}
    ]},
    {"smiles": "CC1CCC2(O1)C(C)(C)CC(O[C@@H]1O[C@H](CO[C@@H]3OC[C@](O)(CO)[C@H]3O)[C@@H](O)[C@H](O)[C@H]1O)CC2(C)O", "note": "(stereo partly specified)", "values": [
      {"measurement": "Potency", "setting": "[1]", "value": "inactive"},
      {"measurement": "Potency", "setting": "[2]", "value": "inactive"}
    ]},
    {"smiles": "NC(=O)c1cccc(-c2cc(O)cc(OC(=O)NC3CCCCC3)c2)c1", "values": [
      {"measurement": "Potency", "setting": "[1]", "value": "inactive"},
      {"measurement": "Potency", "setting": "[2]", "value": "inactive"}
    ]},
    {"smiles": "CC1(C)CCC(C)(C)c2cc([C@@H](O)C(=O)Nc3ccc(C(=O)O)cc3F)ccc21", "values": [
      {"measurement": "Potency", "setting": "[1]", "value": "inactive"},
      {"measurement": "Potency", "setting": "[2]", "value": "inactive"}
    ]},
    {"smiles": "C[C@@H]1O[C@@H](O[C@H]2[C@H](OC(=O)C34CCC(C)(C)CC3C3=CCC5C6(C)CC(O)C(O[C@@H]7O[C@H](CO)[C@@H](O)[C@H](O)[C@H]7O)C(C)(C(=O)O)C6CCC5(C)C3(CO)CC4)O[C@H](C)[C@H](O)[C@@H]2O)[C@H](O)[C@H](O)[C@H]1O[C@@H]1OC[C@@H](O)[C@H](O)[C@H]1O", "note": "(stereo partly specified)", "values": [
      {"measurement": "outcome", "setting": "[1]", "value": "inactive [at 9.29 µM]"},
      {"measurement": "outcome", "setting": "[2]", "value": "inactive [at 9.29 µM]"}
    ]},
    {"smiles": "Nc1nonc1C(=Nc1ccc(F)c(Cl)c1)NO", "values": [
      {"measurement": "Potency", "setting": "[1]", "value": "inactive"},
      {"measurement": "Potency", "setting": "[2]", "value": "inactive"}
    ]},
    {"smiles": "CC(=O)OC[C@@]12[C@H](O)C[C@@H](C)[C@]3(C[C@@H](c4ccoc4)OC3=O)[C@H]1C[C@H](O)C[C@]21CO1", "values": [
      {"measurement": "Potency", "setting": "[1]", "value": "inactive"},
      {"measurement": "Potency", "setting": "[2]", "value": "inactive"}
    ]},
    {"smiles": "COC1=CC(=O)O[C@@H](/C=C/c2ccccc2)[C@@H]1O", "values": [
      {"measurement": "Potency", "setting": "[1]", "value": "inactive"},
      {"measurement": "Potency", "setting": "[2]", "value": "inactive"}
    ]},
    {"smiles": "CN1Cc2c(N)cccc2C(c2ccccc2)C1", "note": "(stereo unspecified)", "values": [
      {"measurement": "outcome", "setting": "[3]", "value": "inactive"},
      {"measurement": "outcome", "setting": "[4]", "value": "inactive"},
      {"measurement": "outcome", "setting": "[5]", "value": "inactive"},
      {"measurement": "outcome", "setting": "[6]", "value": "inactive"},
      {"measurement": "outcome", "setting": "[7]", "value": "inactive"},
      {"measurement": "outcome", "setting": "[8]", "value": "inactive"},
      {"measurement": "outcome", "setting": "[9]", "value": "inactive"},
      {"measurement": "outcome", "setting": "[10]", "value": "inactive"},
      {"measurement": "outcome", "setting": "[11]", "value": "inactive"}
    ]},
    {"smiles": "CC(=O)OC(C)OC(=O)C(C)c1ccc(-c2ccccc2)c(F)c1", "note": "(stereo unspecified)", "values": [
      {"measurement": "outcome", "setting": "[12]", "value": "inactive"},
      {"measurement": "outcome", "setting": "[9]", "value": "inactive"},
      {"measurement": "outcome", "setting": "[10]", "value": "inactive"},
      {"measurement": "outcome", "setting": "[11]", "value": "inactive"}
    ]}
  ]
}
